IDH1 R132H inh – blocks human mutant IDH1 R132H enzyme; O75874; IDH1-R132H enzyme, NADPH consumption, diaphorase/resazurin fluorescence; Potency, µM (top dose mostly 76.6 µM), most hits filed as inhibitors; actives 0.093% (n = 390,000); AID 602179; also: nearly all actives have a fitted effect of over 65% in size
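IDH1-R132H (0.5 ug/mL dispensed) in pH 7.5 Tris buffer was preincubated 30 min with compound, then given a substrate mix of 0.016 mM NADPH and 2 mM alpha-KG for 80 min at room temperature; remaining NADPH was read by diaphorase/resazurin fluorescence.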
TrxR1 substrate – substrates of rat thioredoxin reductase 1. O89049. Potency, µM (highest dose often 114 µM). actives 0.01% (n = 390,000). purified TrxR1 substrate turnover, NADPH consumption readout; also: nearly all actives have a fitted effect of over 50% in size
Target sequence (O89049 whole entry, looked up): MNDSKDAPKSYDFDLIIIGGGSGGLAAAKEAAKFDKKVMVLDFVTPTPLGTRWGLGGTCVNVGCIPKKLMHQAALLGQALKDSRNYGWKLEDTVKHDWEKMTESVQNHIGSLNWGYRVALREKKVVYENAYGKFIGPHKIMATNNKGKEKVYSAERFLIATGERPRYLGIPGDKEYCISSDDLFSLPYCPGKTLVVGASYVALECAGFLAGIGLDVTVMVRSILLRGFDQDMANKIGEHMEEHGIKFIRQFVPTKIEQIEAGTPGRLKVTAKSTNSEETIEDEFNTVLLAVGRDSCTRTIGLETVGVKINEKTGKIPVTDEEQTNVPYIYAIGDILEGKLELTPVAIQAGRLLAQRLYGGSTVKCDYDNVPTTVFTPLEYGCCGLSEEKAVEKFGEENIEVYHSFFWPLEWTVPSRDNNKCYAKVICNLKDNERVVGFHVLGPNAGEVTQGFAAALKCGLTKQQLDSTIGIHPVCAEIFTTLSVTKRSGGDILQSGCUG
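Rat TrxR1, dispensed at 90 nM, was prereduced with 400 uM NADPH (final) for 5 min at ~22 deg C, then incubated with compound 15 min before 400 uM selenite. A first-read NADPH fluorescence drop versus no-compound background flagged substrates.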
Nrf2 inh – blocks Nrf2 signaling | A549 ARE-Fluc reporter, luciferase luminescence, 18-24 h | Potency, µM (doses to about 46 µM), actives largely listed as inhibitors | actives 2.1% (n = 360,000) | AID 504444; also: nearly all actives have a fitted effect of over 60% in size
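Concentration-response testing used A549 ARE_Fluc cells at 5000 cells/well. Following an 18-24 h compound incubation, viability was read by fluorescence (Ex 405/Em 525) and luciferase output by luminescence.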
TrxR1 inh-1 – blocks rat thioredoxin reductase 1; actives 1% (n = 390,000); AID 588453; O89049; Potency, µM (titrated, usually from 114 µM), most hits filed as inhibitors; recombinant rTrxR1, NADPH fluorescence consumption, selenite substrate; also: nearly all actives have a fitted effect of over 65% in size
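Rat TrxR1 (90 nM in the dispensed reagent) was pre-reduced with 400 uM NADPH for 5 min at room temperature, then incubated with compound for 15 min. After 400 uM selenite was added, NADPH fluorescence (Ex 340/Em 450 nm) was followed for 8 min.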
Mito fusion act – mitochondrial division inhibition or fusion activation. S. cerevisiae fusion-defective mutant growth rescue, CellTiterGlo 48 h. Potency, µM (highest dose often 46.1 µM), hits mostly activators. actives 0.23% (n = 320,000); also: nearly all actives have a fitted effect of over 45% in size
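Compounds are tested for their ability to restore growth of mitochondrial fusion-defective yeast strains at non-permissive 37C in YPEG medium over 48 hours. Viability is quantified by luciferase luminescence.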
A549 tox – A549 cytotoxicity, counter-screen for Nrf2 inhibitors; AID 504648; actives 0.16% (n = 390,000); A549 ARE-Fluc cells, CellTiter-Fluor viability, 18-24 h; Potency, µM (titrated, usually from 46 µM), hits mostly inhibitors
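Cytotoxicity counterscreen: CellTiter-Fluor fluorescence was measured in A549 ARE_Fluc cells after 18-24 h of compound exposure in a concentration series. The subsequent BugLite luminescent read reports ARE-luciferase activity.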
GR inh – glutathione reductase inhibition, TrxR1 selectivity check | shares compounds with TrxR1 inh-1 | purified GR, DTNB reduction absorbance 405 nm kinetic | activity change, negative = inhibition, % at 57.1 µM | 55 tested, under 10 active
TrxR1 inh-2 – validation of rat thioredoxin reductase 1 inhibitors; Potency, µM, hits mostly inhibitors; recombinant TrxR1, NADPH fluorescence consumption, selenite substrate; actives 50% (n = 55); shares compounds with TrxR1 inh-1
TrxR1 insulin – inhibits TrxR1-driven insulin reduction; AID 652037; Potency, µM; TrxR1 Trx-coupled insulin reduction, NADPH absorbance 340 nm; shares compounds with TrxR1 inh-1; actives 20% (n = 55);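 active = compounds with a measured potency under 100 micromolar; inconclusive = filed, but no rule given; inactive = potency at or above that, or unmeasurable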
TrxR1 inh-3 – rat thioredoxin reductase 1 inhibition, DTNB assay; shares compounds with TrxR1 inh-1; AID 652256; actives 90% (n = 55); Potency, µM; purified TrxR1, DTNB reduction, A412;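 active = a half-inhibiting concentration could be measured and was below 100 µM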
IDH1 autofl – interferes with resorufin fluorescence in IDH1 counter-screen. shares compounds with IDH1 R132H inh. Resorufin detection reagent fluorescence interference, cell-free. inhibition of signal, % at 51.2 µM. 750 tested, under 10 active. AID 623980
WT IDH1 inh – selectivity of mutant IDH1 inhibitors: human wild-type IDH1; shares compounds with IDH1 R132H inh; WT IDH1 enzyme, NADPH diaphorase/resazurin fluorescence; Potency, µM (top dose mostly 115 µM), usual class: inhibitors; actives 9% (n = 750); AID 623995; also: nearly all actives have a fitted effect of over 55% in size
mIDH1 confirm – confirmation of human mutant IDH1 inhibitors. shares compounds with IDH1 R132H inh. IDH1 R132H enzyme, NADPH diaphorase/resazurin fluorescence. Potency, µM (highest dose often 76.6 µM), most hits filed as inhibitors. actives 83% (n = 750); also: nearly all actives have a fitted effect of over 50% in size
Numbers stand for hits; [ ] = dose if it differs, or a comment. The list is not random: actives were taken first. Their share in the collection is about 3.1%. Unless noted, calls follow the shape of the dose curve; as a rule, active = well fitted curve in the direction sought with a large enough effect; inconclusive = small, poorly fitted or top-dose-only effect, or another doubt; inactive = no such curve, though single readings can be large; an effect the other way counts as inactive or inconclusive.

What do the screens show for `CC(=O)Nc1ccc(/C=C/c2sc3ccccc3[n+]2CCCCI)cc1`?
TrxR1 substrate: inactive; TrxR1 inh-1: inconclusive

What do the screens show for `COC(=O)c1ccc(C(=O)NC2CCSc3ccccc32)cc1` (stereo unspecified)?
IDH1 R132H inh: inactive; TrxR1 substrate: inactive; Nrf2 inh: inactive; TrxR1 inh-1: inactive; Mito fusion act: inactive; A549 tox: inactive

How did COc1ccc(-c2cn3nc(N4CCC(C(=O)Nc5ccc(C)cc5)CC4)sc3n2)cc1 do in these assays?
IDH1 R132H inh: inactive; TrxR1 substrate: inactive; Nrf2 inh: inactive; TrxR1 inh-1: inactive; A549 tox: inactive

How did CC(=O)N1N=C(c2ccco2)CC1c1cccs1 (stereo unspecified) do in these assays?
IDH1 R132H inh: inactive; TrxR1 substrate: inactive; Nrf2 inh: inactive; TrxR1 inh-1: inconclusive; Mito fusion act: inactive; A549 tox: inactive

Results for CCOC(=O)C1CCN(C(=O)C2COc3ccccc3C2)CC1 (stereo unspecified) ?
IDH1 R132H inh: inactive; TrxR1 substrate: inactive; TrxR1 inh-1: inactive; A549 tox: inactive

Results for COc1cc2ncc(C(=O)c3ccc(C)cc3)c(N3CCCCC3)c2cc1OC ?
IDH1 R132H inh: inconclusive; TrxR1 substrate: inactive; Nrf2 inh: inconclusive; TrxR1 inh-1: inactive; A549 tox: inactive; IDH1 autofl: inactive; WT IDH1 inh: inactive; mIDH1 confirm: 14.1µM

How did CCCCOc1ccc(C(=O)O)cc1 do in these assays?
IDH1 R132H inh: inactive; TrxR1 substrate: inactive; Nrf2 inh: inactive; TrxR1 inh-1: inactive; Mito fusion act: inactive; A549 tox: inactive

Results for Cc1ccccc1NC(=O)c1cc(-c2ccco2)nc2ccccc12 ?
IDH1 R132H inh: inactive; TrxR1 substrate: inactive; Nrf2 inh: inactive; TrxR1 inh-1: inactive; A549 tox: inactive

Results for O=[N+]([O-])c1ccc(Cl)c(S(=O)(=O)Nc2cccc(S(=O)(=O)NC3=NCCC3)c2)c1 ?
IDH1 R132H inh: inactive; TrxR1 substrate: inactive; Nrf2 inh: inactive; TrxR1 inh-1: 2.5µM; A549 tox: inactive; GR inh: inactive; TrxR1 inh-2: 0.6; TrxR1 insulin: inactive; TrxR1 inh-3: 0.051µM

Results for COC(=O)c1c(C)oc2ccc(NS(=O)(=O)c3cccs3)cc12 ?
IDH1 R132H inh: inactive; TrxR1 substrate: inactive; Nrf2 inh: inconclusive; TrxR1 inh-1: inactive; Mito fusion act: inactive; A549 tox: inactive

Results for COc1cc2cnc(-c3ccccc3)c(-c3ccc(C#N)cc3)c2cc1OC ?
IDH1 R132H inh: 31.6µM; TrxR1 substrate: inactive; Nrf2 inh: inconclusive; TrxR1 inh-1: inactive; Mito fusion act: inconclusive; A549 tox: inactive; IDH1 autofl: inactive; WT IDH1 inh: inconclusive; mIDH1 confirm: 8.91µM

What do the screens show for `CC(=O)c1ccc(NC(=O)c2sc3nc(N4CCOCC4)c4c(c3c2N)CCCC4)cc1`?
IDH1 R132H inh: inconclusive; TrxR1 substrate: inactive; Nrf2 inh: inactive; TrxR1 inh-1: inactive; Mito fusion act: inactive; A549 tox: inactive; IDH1 autofl: inactive; WT IDH1 inh: inactive; mIDH1 confirm: 6.31µM

Results for Nc1nc(Nc2cccc(F)c2)nc(NCc2ccco2)c1[N+](=O)[O-] ?
IDH1 R132H inh: inconclusive; TrxR1 substrate: inactive; Nrf2 inh: inactive; TrxR1 inh-1: inactive; Mito fusion act: inactive; A549 tox: inactive; IDH1 autofl: inactive; WT IDH1 inh: inactive; mIDH1 confirm: 32µM

What do the screens show for `Cc1ccccc1N(C(=O)Cc1c[nH]c2ccccc12)C(C(=O)NC1CCCCC1)c1ccco1` (stereo unspecified)?
IDH1 R132H inh: inconclusive; TrxR1 substrate: inactive; Nrf2 inh: inactive; TrxR1 inh-1: inactive; Mito fusion act: inactive; A549 tox: inactive; IDH1 autofl: inactive; WT IDH1 inh: inactive; mIDH1 confirm: 12.6µM

What do the screens show for `CC(C)(C)c1cc(CP(=O)(c2ccccc2)c2ccccc2)cc(C(C)(C)C)c1O`?
IDH1 R132H inh: inconclusive; TrxR1 substrate: inactive; Nrf2 inh: inconclusive; TrxR1 inh-1: inactive; Mito fusion act: inactive; A549 tox: inconclusive; IDH1 autofl: inactive; WT IDH1 inh: inactive; mIDH1 confirm: 28.2µM

What do the screens show for `CC(=O)OCC(=O)Nc1ccc([N+](=O)[O-])cc1Cl`?
IDH1 R132H inh: inactive; TrxR1 substrate: inactive; Nrf2 inh: inactive; TrxR1 inh-1: inactive; Mito fusion act: inactive; A549 tox: inactive

How did Cc1ccc(NC(=O)CN2C(=O)COc3ccc(S(=O)(=O)N4CCCCCC4)cc32)cc1Cl do in these assays?
IDH1 R132H inh: inconclusive; TrxR1 substrate: inactive; Nrf2 inh: inconclusive; TrxR1 inh-1: inactive; A549 tox: inconclusive; IDH1 autofl: inactive; WT IDH1 inh: inactive; mIDH1 confirm: 14.1µM

Results for CCOc1ccc(N(CC)S(=O)(=O)N2CCCC(C(=O)NCCc3ccc(OC)cc3)C2)cc1 (stereo unspecified) ?
IDH1 R132H inh: inactive; TrxR1 substrate: inactive; Nrf2 inh: inconclusive; TrxR1 inh-1: inactive; A549 tox: inactive
